Results taken from PubChem BioAssay.
Values joined by “and” are separate entries in the source; they are usually repeats but may differ in a detail not shown here. Equal entries are not always repeated. Active and inactive are the calls of the source.

Legend:
Albumin (Bos taurus) = Albumin (Bos taurus) (UniProt P02769); assay: compounds binding labelled BSA control protein – biochemical, small-molecule microarray, Alexa647 label, 635/667 nm fluorescence, artefact control for SMM control protein annotation, profiling panel (AID 1118); details: BSA-A647 binding, fluorescence 635 nm, higher = more signal;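 also: score merges 667 nm emission intensity and signal-to-noise per printed compound spot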
[1] = probe aXIP binding to arrayed compounds – biochemical, NeuroSMM set, 635/667 nm fluorescence, primary screen (AID 1119); details: small-molecule microarray, higher = more signal, called active from +8 up or from −8 down;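 also: probe is the protein aXip251-270 applied at 1 µg/mL to compound-printed slides; binding of probe to printed compounds measured as 667 nm fluorescence plus signal to noise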
[2] = probe aNOTCH3 binding on compound microarray – biochemical, small-molecule microarray, 635/667 nm fluorescence, primary screen (AID 1120); details: higher = more signal;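 also: probe is a biotin-tagged antibody raised against NOTCH3 rather than NOTCH3 protein; score merges spot fluorescence near 667 nm with spot signal to noise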
[3] = probe aNOTCH2 binding on compound microarray – biochemical, small-molecule microarray, 635/667 nm fluorescence, primary screen (AID 1121); details: higher = more signal;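 also: score merges feature fluorescence read at 667 nm with its signal to noise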
[4] = biological target: Carbonic anhydrase 2 (Homo sapiens) (UniProt P00918); assay: compounds binding carbonic anhydrase 2 – biochemical, small-molecule microarray, Alexa647-labelled CAII, profiling panel (AID 1122); details: CAII-A647 binding fluorescence, higher = more signal
[5] = COS7 lysate on small-molecule microarray, probe aHis, 635 nm (AID 1123); details: COS7 cell lysate, fluorescence, higher = more signal;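 also: z-score combines 667nm fluorescence intensity with signal-to-noise per printed compound spot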
[6] = probe aLAP1 signal on lysate-treated microarray – cell lysate, small-molecule microarray, COS7 lysate, primary screen (AID 1124); details: probe aLAP1, fluorescence, higher = more signal;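 also: lysate comes from COS7 cells expressing LAP1 and is applied at 0.3 µg/mL; score merges spot fluorescence near 667 nm with signal-to-noise over triplicate slides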
Sam68 (KHDRBS1) = assay: compounds binding KHDRBS1 protein – biochemical, small-molecule microarray, 635 nm fluorescence, primary screen (AID 1125); details: higher = more signal;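 also: score merges 667 nm channel intensity with signal to noise over triplicate slides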
[7] = tested on: Chordin-like protein 2 (CHRDL2); assay: compounds binding chordin-like 2 – biochemical, small-molecule microarray, 635 nm fluorescence, primary screen (AID 1126); details: fluorescence 635 nm, higher = more signal;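 also: printed compound slides probed with Chrdl2 protein at 4 µg/mL for 1 h at 4 C; score merges 667 nm emission intensity with signal to noise over three replicate slides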
[8] = biological target: Concanavalin-A (Canavalia ensiformis) (UniProt P02866); assay: compounds binding concanavalin A lectin – biochemical, small-molecule microarray, Alexa647 label, 635 nm, artefact control for SMM control protein annotation, primary screen (AID 1127); details: ConA-A647 binding fluorescence, higher = more signal;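 also: z combines 667 nm emission intensity with signal-to-noise across three replicate slides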
[9] = compounds binding Alexa647 anti-His antibody – biochemical, small-molecule microarray, 635 nm fluorescence, artefact control for SMM control protein annotation, primary screen (AID 1128); details: higher = more signal;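 also: score merges feature fluorescence with signal-to-noise for each printed compound spot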
[10] = tested on: Human papillomavirus type 1a E7 protein (residues 1-88); assay: HPV1a E7 small-molecule binders, primary screen, biochemical, small-molecule microarray, residues 1-88, 635 nm (AID 1129); details: small-molecule microarray binding, fluorescence 635 nm; higher = more signal
[11] = biological target: Focal adhesion kinase 1 (Homo sapiens) (UniProt Q05397); assay: PTK2 protein binding on printed compound slides – biochemical, small-molecule microarray, 635/667 nm fluorescence, BSA, DTT, primary screen (AID 1130); details: 635 nm fluorescence, higher = more signal;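 also: composite of spot emission at 667 nm and signal to noise over triplicate slides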
[12] = tested on: Fibrinogen (Alexa647-labelled); assay: Alexa647-fibrinogen binding to printed small molecules – biochemical, small-molecule microarray, 635/667 nm fluorescence, artefact control for SMM control-protein annotation, profiling panel (AID 1131); details: fibrinogen-A647 binding fluorescence, higher = more signal;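 also: z-score merges 667 nm fluorescence with per-spot signal-to-noise over triplicate slides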
[13] = biological target: Follistatin (Homo sapiens) (UniProt P19883); assay: FST protein binding to printed compounds – biochemical, small-molecule microarray, 635/667 nm fluorescence, primary screen (AID 1132); details: 635 nm fluorescence, higher = more signal
[14] = biological target: Fibroblast growth factor 2 (Homo sapiens) (UniProt P09038); assay: basic fibroblast growth factor binding to printed compounds – biochemical, small-molecule microarray, 635/667 nm fluorescence, primary screen (AID 1133); details: FGF2, fluorescence 635/667, higher = more signal
[15] = JC-1 mitochondrial potential readout, lung cancer cells – cell-based, A549, JC-1 fluorescence, basal, 24 h, 100 nL, profiling panel (AID 1138); details: higher = more signal;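 also: A549 lung adenocarcinoma cells under basal conditions with no added stimulus; test concentration not given here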
Lefty1 = Lefty1 protein binding to printed compounds – biochemical, small-molecule microarray, 635/667 nm fluorescence, primary screen (AID 1139); details: fluorescence 635/667, higher = more signal
[16] = tested on: wheat germ agglutinin (Triticum aestivum), Alexa647-labelled; assay: Alexa647-WGA lectin binding to printed small molecules – biochemical, small-molecule microarray, 635/667 nm fluorescence, artefact control for SMM control-protein annotation, profiling panel (AID 1140); details: WGA-A647 binding, 635 nm fluorescence, higher = more signal;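 also: score merges 667 nm feature emission with signal to noise over triplicate slides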
[17] = biological target: Luciferin 4-monooxygenase (Photinus pyralis) (UniProt P08659); assay: inhibition of purified Photinus pyralis luciferase – biochemical, luminescence, purified enzyme, 2006 set, primary screen (AID 1141); details: purified firefly luciferase, SteadyGlo luminescence, 30 min; higher = more signal, called active from +8 up or from −8 down;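 also: cell-free assay with purified firefly luciferase at 100 ng per well in PBS; test concentration not given here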
Luciferin 4-monooxygenase (Photinus pyralis), sequence (P08659 whole entry, looked up): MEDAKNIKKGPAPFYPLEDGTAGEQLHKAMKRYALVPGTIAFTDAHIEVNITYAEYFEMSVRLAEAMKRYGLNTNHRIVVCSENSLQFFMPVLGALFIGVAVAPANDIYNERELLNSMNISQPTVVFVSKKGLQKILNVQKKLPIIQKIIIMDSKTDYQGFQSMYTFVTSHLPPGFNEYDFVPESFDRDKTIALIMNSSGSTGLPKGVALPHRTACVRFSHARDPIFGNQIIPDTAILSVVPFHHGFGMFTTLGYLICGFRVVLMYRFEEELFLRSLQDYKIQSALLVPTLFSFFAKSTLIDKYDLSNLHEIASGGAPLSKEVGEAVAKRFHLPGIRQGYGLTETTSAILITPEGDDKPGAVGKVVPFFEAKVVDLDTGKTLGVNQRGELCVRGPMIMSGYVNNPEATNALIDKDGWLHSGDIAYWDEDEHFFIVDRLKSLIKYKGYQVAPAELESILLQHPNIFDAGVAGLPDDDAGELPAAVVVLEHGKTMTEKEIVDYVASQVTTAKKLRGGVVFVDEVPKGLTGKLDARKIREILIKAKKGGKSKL

Albumin (Bos taurus), sequence (P02769 whole entry, looked up): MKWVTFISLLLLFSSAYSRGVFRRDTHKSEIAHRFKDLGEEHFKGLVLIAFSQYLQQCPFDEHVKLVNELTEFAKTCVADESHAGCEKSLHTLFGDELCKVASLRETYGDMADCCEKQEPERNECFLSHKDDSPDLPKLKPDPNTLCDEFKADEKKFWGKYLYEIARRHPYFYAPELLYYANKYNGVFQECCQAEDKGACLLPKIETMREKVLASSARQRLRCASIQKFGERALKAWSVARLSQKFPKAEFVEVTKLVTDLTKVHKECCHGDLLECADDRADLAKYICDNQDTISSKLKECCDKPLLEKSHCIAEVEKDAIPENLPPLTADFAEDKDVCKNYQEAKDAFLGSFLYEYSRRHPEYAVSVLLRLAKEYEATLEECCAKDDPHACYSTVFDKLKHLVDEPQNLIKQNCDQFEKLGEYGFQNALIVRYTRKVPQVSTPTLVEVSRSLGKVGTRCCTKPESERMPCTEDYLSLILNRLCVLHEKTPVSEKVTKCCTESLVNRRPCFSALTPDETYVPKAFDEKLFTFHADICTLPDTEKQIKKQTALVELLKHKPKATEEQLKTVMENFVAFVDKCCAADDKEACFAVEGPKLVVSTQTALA
Fibroblast growth factor 2 (Homo sapiens), sequence (P09038 whole entry, looked up): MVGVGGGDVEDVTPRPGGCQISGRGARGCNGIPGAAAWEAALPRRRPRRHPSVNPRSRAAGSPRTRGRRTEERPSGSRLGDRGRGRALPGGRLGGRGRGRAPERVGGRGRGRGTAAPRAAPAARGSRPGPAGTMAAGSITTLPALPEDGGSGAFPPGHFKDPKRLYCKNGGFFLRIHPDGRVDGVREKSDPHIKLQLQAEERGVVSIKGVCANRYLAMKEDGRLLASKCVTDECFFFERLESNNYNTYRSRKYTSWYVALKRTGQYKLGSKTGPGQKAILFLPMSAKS
Concanavalin-A (Canavalia ensiformis), sequence (P02866 whole entry, looked up): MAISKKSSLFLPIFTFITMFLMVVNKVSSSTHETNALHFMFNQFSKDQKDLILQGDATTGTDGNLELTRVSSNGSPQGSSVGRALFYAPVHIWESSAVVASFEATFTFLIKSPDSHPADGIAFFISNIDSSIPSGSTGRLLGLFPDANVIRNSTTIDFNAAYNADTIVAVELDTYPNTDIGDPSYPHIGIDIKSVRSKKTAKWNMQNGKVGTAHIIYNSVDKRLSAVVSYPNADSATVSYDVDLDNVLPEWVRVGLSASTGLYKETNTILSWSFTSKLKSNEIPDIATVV
Follistatin (Homo sapiens), sequence (P19883 whole entry, looked up): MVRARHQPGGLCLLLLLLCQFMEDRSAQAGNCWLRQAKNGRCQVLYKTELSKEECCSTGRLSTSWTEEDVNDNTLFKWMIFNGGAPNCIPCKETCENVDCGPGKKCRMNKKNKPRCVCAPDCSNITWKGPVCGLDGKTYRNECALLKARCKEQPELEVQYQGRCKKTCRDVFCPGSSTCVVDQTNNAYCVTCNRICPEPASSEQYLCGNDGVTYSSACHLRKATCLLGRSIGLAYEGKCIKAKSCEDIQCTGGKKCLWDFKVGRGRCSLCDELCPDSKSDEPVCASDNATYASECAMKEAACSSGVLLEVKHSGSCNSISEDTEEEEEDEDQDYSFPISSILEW
Focal adhesion kinase 1 (Homo sapiens), sequence (Q05397 whole entry, looked up): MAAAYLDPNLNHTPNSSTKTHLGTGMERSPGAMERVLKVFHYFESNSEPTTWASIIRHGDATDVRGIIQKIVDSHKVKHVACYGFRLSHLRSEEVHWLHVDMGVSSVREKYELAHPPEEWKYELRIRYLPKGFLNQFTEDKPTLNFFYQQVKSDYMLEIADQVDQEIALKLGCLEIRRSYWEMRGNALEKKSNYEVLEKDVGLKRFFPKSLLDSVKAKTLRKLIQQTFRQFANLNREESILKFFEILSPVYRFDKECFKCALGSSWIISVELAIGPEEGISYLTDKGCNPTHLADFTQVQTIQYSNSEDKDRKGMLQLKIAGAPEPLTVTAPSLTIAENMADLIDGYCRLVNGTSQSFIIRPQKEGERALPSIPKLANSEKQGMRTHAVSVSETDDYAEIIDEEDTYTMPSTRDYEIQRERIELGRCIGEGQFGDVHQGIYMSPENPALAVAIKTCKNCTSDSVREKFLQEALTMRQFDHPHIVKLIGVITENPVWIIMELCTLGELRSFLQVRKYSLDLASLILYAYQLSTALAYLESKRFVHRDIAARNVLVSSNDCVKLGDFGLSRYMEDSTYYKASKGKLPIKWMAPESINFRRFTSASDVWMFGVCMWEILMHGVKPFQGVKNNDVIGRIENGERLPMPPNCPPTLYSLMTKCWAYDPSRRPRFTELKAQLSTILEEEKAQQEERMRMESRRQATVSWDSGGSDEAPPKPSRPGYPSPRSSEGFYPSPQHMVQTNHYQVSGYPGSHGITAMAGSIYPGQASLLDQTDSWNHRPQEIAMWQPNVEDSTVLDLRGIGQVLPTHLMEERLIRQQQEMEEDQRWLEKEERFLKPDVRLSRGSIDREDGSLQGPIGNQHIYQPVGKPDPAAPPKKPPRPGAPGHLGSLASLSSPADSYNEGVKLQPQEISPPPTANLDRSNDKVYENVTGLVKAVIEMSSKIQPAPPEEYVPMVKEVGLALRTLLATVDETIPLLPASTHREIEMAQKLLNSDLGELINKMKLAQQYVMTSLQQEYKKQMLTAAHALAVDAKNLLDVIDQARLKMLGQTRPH

SMILES	composite z-score (Albumin (Bos taurus))	composite Z-score [1]	composite z-score [2]	composite z-score [3]	composite z-score [4]	composite z-score [5]	composite z-score [6]	composite z-score (Sam68 (KHDRBS1))	composite z-score [7]	composite z-score [8]	composite z-score [9]	composite z-score [10]	composite z-score [11]	composite z-score [12]	composite z-score [13]	composite z-score [14]	z-score [15]	composite z-score (Lefty1)	composite z-score [16]	z-score [17]
CO[C@H]1COC(=O)CC=C[C@@H](C)COC(=O)[C@H](CCSC)NC(=O)CC=C[C@@H]1C	-1.57 and -1.06	2.77 (inactive) and 1.61 (inactive)	0.0311 and -0.0043	-0.0942 and -0.0241	-0.407 and -0.489	-0.335 and -0.552	0.383 and -1.41	0.982 and 1.31	1.54 and 1.65	-0.773 and -2.15	0.512 and -0.138	-0.375 and -0.74	0.285 and -0.776	-1.19 and -1.63	1.5 and 1.58	1.97 and 1.78	-1.26 and 0.523	1.79 and 1.82	-0.353 and -1.42	-0.142 (inactive) and -0.463 (inactive)
COC(=O)C1=C(C)N(Cc2ccccc2)[C@]23O[C@](C(=O)OC)(C(=O)N2[C@@H]1c1ccccc1)[C@H]1C(=O)N(c2ccccc2)C(=O)[C@H]13	0.692 and 0.614	-0.119 (inactive) and -0.275 (inactive)	0.121 and 0.024	0.0793 and -0.0321	0.306 and 0.428	1.05 and -0.39	0.294 and 0.526	0.682 and 0.308	0.223 and 0.523	0.838 and 0.0089	0.798 and 0.258	1.12 and 0.575	0.277 and 0.0443	0.77 and 0.267	0.516 and 1.01	0.562 and 0.626	0.6 and 0.565	0.477 and 1.27	1.07 and 0.541	-0.207 (inactive) and -0.978 (inactive)
C[C@@]1([C@@H](NC(=O)Cc2ccccc2)c2ccc(-c3ccccc3)cc2)C[C@H]1C1CCCCC1	0.895 and 0.715 and 0.978	1.18 (inactive) and 0.111 (inactive) and 0.428 (inactive)	0.767 and 1.49 and -0.137	0.24 and 0.797 and -0.324	0.426 and 0.62 and 0.464	0.0877 and 1.59 and 2.69	0.566 and 1.22 and 0.475	0.158 and 0.69 and 1.33	0.261 and -0.0345 and -0.954	0.956 and 0.166 and 1.12	1.13 and 1.49 and 1.27	1.18 and 1.08 and 0.987	0.284 and 0.0485 and 0.83	0.666 and 0.314 and 0.934	0.153 and -0.222 and -0.138	-0.131 and -0.0451 and -0.355	-0.788 and 0.267 and 0.196	-1.08 and -1.06 and -0.0526	1.04 and 0.829 and 1.15	0.393 (inactive) and 0.406 (inactive) and 1.92 (inactive)
CO[C@@H]1COC(=O)CC=C[C@H](C)COC(=O)[C@H](C)NC(=O)CC=C[C@H]1C	-1.02	0.332 (inactive)	-0.1	-0.164	-0.427	-0.448	-0.235	0.548	1.06	0.161	0.401	-0.375	-0.0308	-0.607	1.11	1.72	0.521	1.03	-0.587	-0.394 (inactive)
C=CCN(Cc1ccccc1)C(=O)C(c1cccs1)N(C(=O)/C=C\C(=O)O)c1c(Cl)cccc1CO (stereo not given)	-0.248 and -1.84	0.0723 (inactive) and -1.07 (inactive)	-0.437 and -0.491	-0.155 and -0.0772	-0.393 and -0.843	-0.665 and -0.537	-0.657 and -0.277	-0.84 and -2.12	-1.64 and -2.62	-1.52 and -1.86	-0.815 and -1.36	-0.562 and -1.54	-0.675 and -0.0599	-2.79 and -3.53	-1.74 and -2.71	-2.4 and -1.88	-0.321 and -0.229	-1.51 and -1.93	-0.482 and -1.57	1.02 (inactive) and 0.077 (inactive)
C=CCN(C(=O)C1N(CCCCCCO)C(=O)C2C(C(=O)O)C3C=CC21O3)c1ccc(OC)cc1 (stereo not given)	-0.547 and -1.14	-0.344 (inactive) and -0.542 (inactive)	-0.577 and -0.287	-0.0345 and -0.0148	0.981 and 0.391	3.24 and 2.93	1.44 and 0.066	-0.931 and -2.13	-2.65 and -2.43	-0.941 and -2.04	-1.91 and -1.82	-1.26 and -1.68	0.85 and -0.212	-1.05 and -2.02	-1.83 and -1.96	-2.95 and -1.96	1.34 and 0.478	-2.4 and -2.28	-0.537 and -0.483	-1.09 (inactive) and -1.38 (inactive)
